Results on 12 compounds are retold here after PubChem BioAssay (NCATS).

Test [1] is described as follows: qHTS assay for small molecule agonists of the antioxidant response element (ARE) signaling pathway (AID 651741; active = well fitted activation curve with a large enough effect in the signal ratio; the % refers to the signal ratio; note: potency is the fitted concentration of half-maximal effect; for activation: % of control where 0% means no effect). Put shortly: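 HepG2 ARE-bla cells plated at 2,000 cells/well and incubated 5 h at 37 C/5% CO2 received 23 nL compound in DMSO. After 16 h at 37 C, LiveBLAzer B/G FRET substrate was applied for 2 h at room temperature and fluorescence read.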
A short description of test [2]: qHTS assay for small molecule activators of the nuclear factor-kappa B (NF-kB) signaling pathway (AID 651749; active = well fitted activation curve with a large enough effect in the signal ratio; the % refers to the signal ratio; note: series mostly up to about 77 µM; % of control where 0% means no effect). Particulars: NF-kB-bla ME-180 cells, beta-lactamase FRET ratio, 16 h; hits give high values. Put shortly:
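Incubation lasted 16 hr at 37C in 5% CO2 after 23 nL compound addition to ME-180 NF-kB-bla cells. Activation appears as beta-lactamase-mediated FRET loss.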

Test [3] is described as follows: qHTS assay for environmental chemicals that activate the Aryl hydrocarbon Receptor (AhR) signaling pathway (AID 651777). Note: % of control where 0% means no effect; nearly all actives have a fitted effect of over 15% in size. The settings on record: 1A2-DRE human hepatoma cells, luciferase, 24 h; activation: hits give high values. The gist of the method: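 Stable CYP1A2 promoter/DRE-luciferase human hepatoma line treated 24 hr; One-Glo luminescence, 30 min RT.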
Test [4] can be described thus: qHTS assay for small molecule agonists of the antioxidant response element (ARE) signaling pathway measured by Nrf2-dependant transcriptional activity (AID 720636; active = well fitted curve in the direction sought with a large enough effect in the repeat runs; an effect the other way counts as inactive or inconclusive;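 note: HepG2 cells with an ARE-driven luciferase reporter; % of control where 0% means no effect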). Put shortly: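 Reporter gene assay, HepG2 ARE-luc: 16 hr compound, 37 C, 5% CO2; read-out luciferase luminescence.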
A short description of test [5]: qHTS assay for small molecule activators of the p53 signaling pathway (AID 651743; active = well fitted activation curve with a large enough effect in the signal ratio, not every such curve was filed as active; the % refers to the signal ratio; note: series mostly up to about 92 µM; % of control where 0% means no effect). The settings on record: HCT-116 p53RE-bla, beta-lactamase FRET ratio, 16 h; activation: hits give high values. The gist of the method: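 HCT-116 p53RE-bla, 4,000 cells/well; 5 h settle; cpd/DMSO 16 h, 37 C; LiveBLAzer B/G 2 h RT; fluorescence intensity.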
Test [6] can be described thus: qHTS assay for small molecule disruptors of the mitochondrial membrane potential - 1 hr assay (AID 651754; calls by dose curve; note: nearly all actives have a fitted effect of over 35% in size; note: potency is the fitted concentration of half-maximal effect). Put shortly:
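HepG2 cells, attached overnight at 37C, were exposed to compound or DMSO vehicle for 1 hr at 37C, 5% CO2, then stained with Mito-MPS dye for 30 min. Red aggregate versus green monomer fluorescence reports membrane potential.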

A short description of test [7]: qHTS assay for small molecule disruptors of the mitochondrial membrane potential - 5 hr assay (AID 651755; calls by dose curve; note: nearly all actives have a fitted effect of over 40% in size; note: potency is the fitted concentration of half-maximal effect). The gist of the method:
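HepG2 cells (2,000/well), attached overnight, exposed to compound 5 hr at 37C, then Mito-MPS dye 30 min. Fluorescence read for monomers (490/535 nm) and aggregates (540/590 nm).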

The target of test [8] is Tumor necrosis factor (Homo sapiens) (UniProt P01375). The test is described as follows: qHTS assay to identify small molecules that stimulate Tumor Necrosis Factor-alpha (TNF-alpha) secretion (AID 651757; active = well fitted curve in the direction sought with a large enough effect in the signal ratio; the % refers to the signal ratio; note: 0% is about no effect). Put shortly: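 THP-1 cells were exposed to compounds for 17 hrs at 37 C, after which secreted TNF-alpha was measured by homogeneous HTRF (TR-FRET) using cryptate- and XL665-labeled anti-TNF-alpha antibodies, read after 3 hr at room temperature.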

Test [9] addresses Nuclear receptor ROR-gamma (Homo sapiens) (UniProt P51449). As to the kind of experiment: qHTS assay for small molecule antagonists of the retinoid-related orphan receptor gamma (ROR-gamma) signaling pathway (AID 651802). Note: nearly all actives have a fitted effect of over 60% in size. Note: potency is the fitted concentration of half-maximal effect. Put shortly: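 CHO cells carrying TET-inducible ROR-gamma and an ROR response element–luciferase reporter were exposed to compound, then induced with doxycycline. After 16hr at 37C, luminescence was read; lower signal indicates antagonism.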

A short description of test [10]: qHTS assay for small molecule antagonists of the retinoid-related orphan receptor gamma (ROR-gamma) signaling pathway - cell viability counter screen (AID 720652; active = well fitted curve in the direction sought with a large enough effect in the repeat runs; an effect the other way counts as inactive or inconclusive;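 note: compound exposure lasted 16 hr before ATP read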; note: potency is the fitted concentration of half-maximal effect). Put shortly:
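Counter screen in CHO cells carrying TET-inducible ROR-gamma and an ROR response element-luciferase reporter; cells plated 5 hr, compound pinned, doxycycline added, then 16 hr at 37 C. Viability read as intracellular ATP by CellTiter-Glo luminescence.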

Test [11] can be described thus: qHTS assay to identify small molecules that stimulate interleukin-8 (IL-8) secretion (AID 651758; active = well fitted activation curve with a large enough effect in the signal ratio; the % refers to the signal ratio; note: 0% is about no effect). The gist of the method:
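THP-1 cells (2000/well) exposed to compound 16 h at 37 C; secreted IL-8 then detected by HTRF with cryptate- and XL665-labelled anti-IL-8 antibody pair after 1-3 h at room temperature.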

The nature of test [12]: qHTS assay for small molecule agonists of the antioxidant response element (ARE) signaling pathway measured by Nrf2-dependant transcriptional activity - cell viability counter screen (AID 720653; active = well fitted curve in the direction sought with a large enough effect in the repeat runs; an effect the other way counts as inactive or inconclusive; note: % is set by controls: 0 for no effect and ±100 for the full control effect). Particulars: ARE-bla HepG2 viability, CellTiter-Glo ATP luminescence, 16 h; max response: hits give low values. Put shortly: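 ARE-bla HepG2 cells treated with compounds for 16 h at 37C; this counter screen measures viability as intracellular ATP by CellTiter-Glo luminescence after 30 min at room temperature.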

The target of test [13] is Peroxisome proliferator-activated receptor alpha (Homo sapiens) (UniProt Q07869). As to the kind of experiment: qHTS assay for small molecule agonists of the peroxisome proliferator-activated receptor alpha (PPARalpha) signaling pathway (AID 651778). Note: % of control where 0% means no effect. Particulars: PathHunter PPARalpha complementation, chemiluminescence, 6 h; hits give high values. Put shortly:
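Enzyme-fragment complementation assay in which ligand-bound PPARalpha translocates and forms an active enzyme that generates chemiluminescence. Cells were plated overnight, exposed to compound for 6 hr at 37 C, and then given detection reagent for 60 min at room temperature.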

Each structure is given as a SMILES string. Values joined by “and” are separate entries in the source; they are usually repeats but may differ in a detail not shown here. Identical values can stand only once. Unmarked numbers belong to inactive results. Records with an inconclusive call do not appear. Active and inactive are the calls of the source. Unless noted, calls come from the whole dose curve; as a rule, active = well fitted curve in the direction sought with a large enough effect; inconclusive = small, poorly fitted or top-dose-only effect, or another doubt; inactive = no such curve, though single readings can be large; an effect the other way counts as inactive or inconclusive.

Sequence of Tumor necrosis factor (Homo sapiens) (P01375 whole entry, looked up): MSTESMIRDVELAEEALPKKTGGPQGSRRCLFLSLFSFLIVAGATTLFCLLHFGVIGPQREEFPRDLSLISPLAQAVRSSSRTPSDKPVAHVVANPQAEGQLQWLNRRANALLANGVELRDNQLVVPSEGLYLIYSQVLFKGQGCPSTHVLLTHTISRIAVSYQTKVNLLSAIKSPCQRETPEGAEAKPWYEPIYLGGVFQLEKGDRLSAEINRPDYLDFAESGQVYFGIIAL
Sequence of Nuclear receptor ROR-gamma (Homo sapiens) (P51449 whole entry, looked up): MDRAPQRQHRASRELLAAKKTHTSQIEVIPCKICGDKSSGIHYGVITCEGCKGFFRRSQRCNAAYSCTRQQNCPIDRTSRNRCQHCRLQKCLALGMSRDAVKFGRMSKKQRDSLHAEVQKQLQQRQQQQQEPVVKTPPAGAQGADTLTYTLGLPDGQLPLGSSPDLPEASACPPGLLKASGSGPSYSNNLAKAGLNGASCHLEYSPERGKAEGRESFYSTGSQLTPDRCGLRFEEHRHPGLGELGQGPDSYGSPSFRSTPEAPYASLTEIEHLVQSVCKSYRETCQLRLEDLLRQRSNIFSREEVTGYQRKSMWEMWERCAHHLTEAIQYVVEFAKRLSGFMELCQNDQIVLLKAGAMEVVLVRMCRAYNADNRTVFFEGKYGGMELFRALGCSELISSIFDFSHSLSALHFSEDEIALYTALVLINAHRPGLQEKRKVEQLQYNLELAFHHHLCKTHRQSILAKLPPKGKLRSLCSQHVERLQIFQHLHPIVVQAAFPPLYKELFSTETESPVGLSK
Sequence of Peroxisome proliferator-activated receptor alpha (Homo sapiens) (Q07869 whole entry, looked up, the tested form may be a part): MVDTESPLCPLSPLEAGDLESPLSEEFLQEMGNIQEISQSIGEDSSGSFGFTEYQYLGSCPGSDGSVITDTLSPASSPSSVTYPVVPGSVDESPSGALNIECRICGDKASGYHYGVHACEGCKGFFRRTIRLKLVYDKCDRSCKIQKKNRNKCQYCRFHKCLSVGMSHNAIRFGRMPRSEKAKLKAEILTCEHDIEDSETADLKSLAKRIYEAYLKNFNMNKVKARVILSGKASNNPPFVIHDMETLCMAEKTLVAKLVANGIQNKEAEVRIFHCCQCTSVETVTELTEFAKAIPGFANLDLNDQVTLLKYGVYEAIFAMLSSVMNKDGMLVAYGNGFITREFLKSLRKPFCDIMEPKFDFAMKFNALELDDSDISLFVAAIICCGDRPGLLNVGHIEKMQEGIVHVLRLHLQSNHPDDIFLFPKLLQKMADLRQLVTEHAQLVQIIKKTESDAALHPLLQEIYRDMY

Consider `N#CN`, for which the Potency entry in test [1] and in test [4] was “inactive” throughout. Moreover, the figures for the activation in test [2] and in test [3] were 0.422% and 1.29%, respectively.

Take `COC1=CC(=O)O[C@@H](/C=C/c2ccccc2)C1`: in test [1], the Potency is 5.31 µM (active). Moreover, the activation in test [5] was -5.52%; in [2] it was -0.734%; in test [3] it was 1.75%. For the same compound, the Potency entry in test [6], in test [7], in test [9], in test [4] and in test [10] was “inactive” each time. The compound was classed as inactive in test [8].

For the compound `O=[N+]([O-])C(Br)(CO)CO`, the Potency in test [1] was 54.5 µM (active). For the same compound, the activation in [2] is -3.37%; in test [3], 5.58%.

Consider `C[C@]12CCC(=O)C[C@@H]1CC[C@@H]1[C@@H]2CC[C@]2(C)[C@@H](O)CC[C@@H]12`, for which the Potency was 24.3 µM (active) in test [1] and 26.6 µM (active) in test [9]. Further, the activation was -3.4% and -1.57% in test [5]; 1.2% and 0.597% in test [2]; -0.925% and -0.613% in [3]. The outcome in [8] was inactive. Besides, the Potency result in [4] and in test [10] was “inactive” in each case.

Consider `O=[N+]([O-])c1ccc(F)c([N+](=O)[O-])c1`, for which the figures for the Potency in [1], in test [9] and in test [10] were 42.2 µM (active), 33.5 µM (active) and 59.6 µM (active), respectively. Moreover, the activation is -0.0445% in [2] and 0.408% in test [3]. The Potency result in test [4] is “inactive”.

In the case of `O=C(NCNC(=O)NC1C(=O)NC(=O)N1CO)NC1C(=O)NC(=O)N1CO` (centres undefined), the Potency entry in [1] and in [4] was “inactive” each time. The activation in test [5] is -1.04%.

Turning to `O=C1C2CC=CCC2C(=O)N1SC(Cl)(Cl)Cl` (centres undefined), the activation in test [5] is -1.26% and 18.6%; in [2], -2.11%; in [3], -4.61% and -3.77% and 2.69%. Further, the Potency in test [6] was 26.6 µM (active) and 33.5 µM (active); in test [7] it was 23.7 µM (active) and 33.5 µM (active); in [10], 29.8 µM (active). Moreover, the outcome in test [8] was inactive. The Potency result in [4] is “inactive”.

With `[O]=[Cd]`, the Potency result in [1], in [6], in [7], in test [9], in [4] and in test [10] was “inactive” throughout. Also, the activation was 1.29% in test [5], -0.74% in test [2] and 0.231% in test [3]. Further, in test [8], the outcome was inactive.

On to `COc1ccc2c(c1OC)C(=O)OC2C1c2cc3c(cc2CCN1C)OCO3` (centres undefined), for which the Potency result in test [1], in test [6], in [7], in test [11], in test [9] and in test [4] was “inactive” throughout. In [10], the Potency entry was “inactive”. Besides, the activation in test [5] is -5.72%; in test [3], 0.0911%. For the same compound, the call in test [8] was inactive.

For `ClC1C(Cl)C(Cl)C(Cl)C(Cl)C1Cl` (centres undefined), the Potency entry in [1] and in test [4] was “inactive” in each case. The activation in test [5] was -1.74% [middle of 4 runs]; in test [2], -1.15% [middle of 4 runs]; in test [3], 1.78% [middle of 4 runs].

In the case of `C=CCN=C=S`, the Potency result in test [1], in test [6], in test [7], in [11], in test [9] and in test [4] was “inactive” throughout. The activation in test [5] was -0.403%; in test [2], -1.41%; in [3], 0.264%. Also, the compound was classed as inactive in [8]. Moreover, the max response in test [12] is 9.92%.

As for `O=C1C[C@@H]2OCC=C3CN4CC[C@]56c7ccccc7N1[C@H]5[C@H]2[C@H]3C[C@H]46`, the Potency entry in test [1] and in test [4] was “inactive” each time. In addition, the activation in [5] is -1.99%; in test [2], -1.87%; in test [3] it was 0.363%. Besides, the max response in [13] is -1.11%.
